# Experimental data published in the supplement of paper PMC10037445.
# “And” between values parts separate entries of the source, which are not always exact repeats. Identical values can stand only once. Over roughly 2,900 compounds, “NF-kB SEAP reporter activity, fold change vs agonist alone” has its median near 0.99; the highest 2% begin near 2.6. For the sample, the highest values were picked, then their nearest neighbours and some compounds at random.
# Assays:
# [1] = tested on: RAW-Dual; experiment: NF-kB SEAP reporter activity, fold change vs agonist alone; cytotoxicity flag (confluency mask): not cytotoxic; higher = enhanced NF-kB activity
# How it was run: (§1)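 Library stock was pin-tooled at 50 nL into 384-well plates of RAW-Dual macrophages (50,000 cells/well, DMEM), followed 1 h later by a PRR agonist, and the cells were kept at 37 °C, 5% CO2. Supernatant collected after 20 hours was read for IRF by QuantiLuc luminescence and for NF-κB by QuantiBlue absorbance at 620 nm. Reporter activity is fold change over agonist-alone wells, and a well counted as cytotoxic when its IncuCyte confluency was below 70% of agonist controls in both mask sets.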
# [2] = tested on: RAW-Dual; experiment: NF-kB SEAP reporter activity, fold change vs agonist alone; higher = enhanced NF-kB activity; details: library stock concentration (final ~1000-fold dilution): 10 mM
# How it was run: as §1
# [3] = tested on: RAW-Dual; experiment: NF-kB SEAP reporter activity, fold change vs agonist alone; cytotoxicity flag (confluency mask): cytotoxic (confluency <70% of control); higher = enhanced NF-kB activity
# How it was run: as §1
# [4] = agonist: ODN 1826 (TLR9) 0.5 ug/mL
# [5] = agonist: Pam2CSK4 (TLR2/6) 0.1 ug/mL
# [6] = agonist: Pam3CSK4 (TLR2/1) 0.1 ug/mL
# [7] = cytotoxicity flag (confluency mask): not cytotoxic, agonist: Imiquimod (TLR7) […]
# [8] = cytotoxicity flag (confluency mask): not cytotoxic, agonist: MPLA (TLR4) […]
compound,measurement,setting,value
COC(=O)C1=C(C)NC(C)=C(C(=O)OCC(C)C)C1c1ccccc1[N+](=O)[O-] (stereo unspecified) (library stock concentration (final ~1000-fold dilution): 10 mM),NF-kB SEAP reporter activity,[1]; agonist: LPS (TLR4) 0.1 ug/mL,0.885
same,NF-kB SEAP reporter activity,[1]; [4],0.605
same,NF-kB SEAP reporter activity,[1]; [5],0.675
same,NF-kB SEAP reporter activity,[1]; [6],0.706
COC(=O)C1=C(C)NC(C)=C(C(=O)OCC(C)C)C1c1ccccc1[N+](=O)[O-] (stereo unspecified),NF-kB SEAP reporter activity,[2]; [7],0.706
same,NF-kB SEAP reporter activity,[2]; [8],0.773
CCOC(=O)C1=C(C)NC(C)=C(C(=O)OC)C1c1cccc(Cl)c1Cl (stereo unspecified),NF-kB SEAP reporter activity,[2]; [7],1.53
same,NF-kB SEAP reporter activity,[2]; [8],0.952
CCOC(=O)C1=C(C)NC(C)=C(C(=O)OC)C1c1cccc(Cl)c1Cl (stereo unspecified) (library stock concentration (final ~1000-fold dilution): 10 mM),NF-kB SEAP reporter activity,[1]; agonist: LPS (TLR4) 0.1 ug/mL,0.607
same,NF-kB SEAP reporter activity,[1]; [4],0.648
same,NF-kB SEAP reporter activity,[1]; [5],0.408
same,NF-kB SEAP reporter activity,[1]; [6],0.423
CCOC(=O)C1=C(COCCN)NC(C)=C(C(=O)OC)C1c1ccccc1Cl.O=S(=O)(O)c1ccccc1 (stereo unspecified) (library stock concentration (final ~1000-fold dilution): 10 mM),NF-kB SEAP reporter activity,[3]; agonist: LPS (TLR4) 0.1 ug/mL,2.27
same,NF-kB SEAP reporter activity,[3]; [4],0.532
same,NF-kB SEAP reporter activity,[3]; [5],0.907
same,NF-kB SEAP reporter activity,[3]; [6],0.924
CCCC(=O)OCOC(=O)C1=C(C)NC(C)=C(C(=O)OC)C1c1cccc(Cl)c1Cl (stereo unspecified) (library stock concentration (final ~1000-fold dilution): 10 mM),NF-kB SEAP reporter activity,[1]; agonist: LPS (TLR4) 0.1 ug/mL,0.954
same,NF-kB SEAP reporter activity,[1]; [4],1.19
same,NF-kB SEAP reporter activity,[1]; [5],0.911
same,NF-kB SEAP reporter activity,[1]; [6],1.1
CCCC(=O)OCOC(=O)C1=C(C)NC(C)=C(C(=O)OC)C1c1cccc(Cl)c1Cl (stereo unspecified),NF-kB SEAP reporter activity,[2]; [7],1.02
same,NF-kB SEAP reporter activity,[2]; [8],0.958
COC(=O)C1=C(C)NC(C)=C(C(=O)OC)C1c1ccccc1[N+](=O)[O-],NF-kB SEAP reporter activity,[2]; [7],1.59
same,NF-kB SEAP reporter activity,[2]; [8],1.35
COC(=O)C1=C(C)NC(C)=C(C(=O)OC)C1c1ccccc1[N+](=O)[O-] (library stock concentration (final ~1000-fold dilution): 10 mM),NF-kB SEAP reporter activity,[1]; agonist: LPS (TLR4) 0.1 ug/mL,2.15
same,NF-kB SEAP reporter activity,[1]; [4],1.42
same,NF-kB SEAP reporter activity,[1]; [5],1.5
same,NF-kB SEAP reporter activity,[1]; [6],1.37
CCOC(=O)C1=C(COCCN)NC(C)=C(C(=O)OC)C1c1ccccc1Cl (stereo unspecified) (library stock concentration (final ~1000-fold dilution): 10 mM),NF-kB SEAP reporter activity,[3]; agonist: LPS (TLR4) 0.1 ug/mL,2.23 and 2.05
same,NF-kB SEAP reporter activity,[3]; [4],0.736 and 1.01
same,NF-kB SEAP reporter activity,[3]; [5],0.785 and 0.751
same,NF-kB SEAP reporter activity,[3]; [6],0.888 and 1.41
CCOC(=O)C1=C(COCCN)NC(C)=C(C(=O)OC)C1c1ccccc1Cl.O=S(=O)(O)c1ccccc1 (stereo unspecified),NF-kB SEAP reporter activity,"[2]; cytotoxicity flag (confluency mask): cytotoxic (confluency <70% of control), agonist: Imiquimod (TLR7) […]",2.53
same,NF-kB SEAP reporter activity,"[2]; cytotoxicity flag (confluency mask): cytotoxic (confluency <70% of control), agonist: MPLA (TLR4) […]",2.58
CCC1OC(=O)C(C)C(OC2CC(C)(OC)C(O)C(C)O2)C(C)C(OC2OC(C)CC(N(C)C)C2O)C(C)(OC)CC(C)C(=O)C(C)C(O)C1(C)O (stereo unspecified),NF-kB SEAP reporter activity,[2]; [7],0.947
same,NF-kB SEAP reporter activity,[2]; [8],0.96
CCC1OC(=O)C(C)C(OC2CC(C)(OC)C(O)C(C)O2)C(C)C(OC2OC(C)CC(N(C)C)C2O)C(C)(OC)CC(C)C(=O)C(C)C(O)C1(C)O (stereo unspecified) (library stock concentration (final ~1000-fold dilution): 10 mM),NF-kB SEAP reporter activity,[1]; agonist: LPS (TLR4) 0.1 ug/mL,0.99
same,NF-kB SEAP reporter activity,[1]; [4],0.929
same,NF-kB SEAP reporter activity,[1]; [5],0.942
same,NF-kB SEAP reporter activity,[1]; [6],0.932
CC(=O)C1CCC2C3CC=C4CC(O)CCC4(C)C3CCC12C (stereo unspecified) (library stock concentration (final ~1000-fold dilution): 10 mM),NF-kB SEAP reporter activity,[1]; agonist: LPS (TLR4) 0.1 ug/mL,1.1
same,NF-kB SEAP reporter activity,[1]; [4],0.897
same,NF-kB SEAP reporter activity,[1]; [5],0.904
same,NF-kB SEAP reporter activity,[1]; [6],0.972
CC(=O)C1CCC2C3CC=C4CC(O)CCC4(C)C3CCC12C (stereo unspecified),NF-kB SEAP reporter activity,[2]; [7],1.07
same,NF-kB SEAP reporter activity,[2]; [8],1.3
